Measurements: PubChem BioAssay (EPA / NIEHS)
The source holds several records for some structures; these can differ, active in one and inactive in another. Calls of active or inactive are those of the source. How the source made its calls: active means hit-call score of the fitted dose curve at least 0.9, where 1 is the maximum; inactive means score below 0.9.

Tests used:
[1] = read-out: Tissue Factor, F3 (gene 2152); assay: BSK_CASM3C_TissueFactor: BioMAP Diversity Plus: CASM3C Assay for Tissue Factor Biomarker Activity (AID 2283052); conditions: primary human coronary artery smooth muscle cells; actives raise or lower the signal;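 further: cell surface tissue factor protein level read by ELISA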
[2] = read-out: Interferon-gamma inducible Protein 10 (IP10), CXCL10 (gene 3627); assay: BSK_hDFCGF_IP10: BioMAP Diversity Plus: hDFCGF Assay for Interferon-gamma inducible Protein 10 (IP10) Biomarker Activity (AID 2283053); conditions: primary human foreskin fibroblasts; actives raise or lower the signal
Procedure, shortened: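 ELISA quantification of IP-10 after a 24 h chemical exposure of human dermal foreskin fibroblast primary cultures. Both increases and decreases versus DMSO fitted.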

[3] = read-out: Urokinase-type plasminogen activator receptor (uPAR), PLAUR (gene 5329); assay: BSK_CASM3C_uPAR: BioMAP Diversity Plus: CASM3C Assay for Urokinase-type plasminogen activator receptor (uPAR) Biomarker Activity (AID 2283054); conditions: primary human coronary artery smooth muscle cells; actives raise or lower the signal;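 further: cell-surface uPAR protein level quantified by ELISA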
[4] = read-out: Vascular cell adhesion molecule 1 (VCAM1), VCAM1 (gene 7412); assay: BSK_CASM3C_VCAM1: BioMAP Diversity Plus: CASM3C Assay for Vascular cell adhesion molecule 1 (VCAM1) Biomarker Activity (AID 2283055); conditions: primary human coronary artery smooth muscle cells; actives raise or lower the signal;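 further: VCAM-1 protein level quantified by ELISA on the cells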
[5] = read-out: Collagen III, COL3A1 (gene 1281); assay: BSK_hDFCGF_CollagenIII: BioMAP Diversity Plus: hDFCGF Assay for Collagen III Biomarker Activity (AID 2283056); conditions: primary human foreskin fibroblasts; actives raise or lower the signal
Procedure, shortened: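 ELISA readout of Collagen III in human dermal (foreskin) fibroblasts, taken 24 h post-treatment. Gain or loss relative to DMSO vehicle fitted in both directions.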

[6] = read-out: Epidermal growth factor receptor (EGFR), EGFR (gene 1956); assay: BSK_hDFCGF_EGFR: BioMAP Diversity Plus: hDFCGF Assay for Epidermal growth factor receptor (EGFR) Biomarker Activity (AID 2283057); conditions: primary human foreskin fibroblasts; actives raise or lower the signal
Procedure, shortened: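 EGFR levels by ELISA in human dermal fibroblast cultures, 24 h post-treatment, fitted bidirectionally versus DMSO. Parallel wells stained with sulforhodamine B to detect overt cytotoxicity.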

[7] = read-out: Interleukin-8 (IL8), CXCL8 (gene 3576); assay: BSK_hDFCGF_IL8: BioMAP Diversity Plus: hDFCGF Assay for Interleukin-8 (IL8) Biomarker Activity (AID 2283058); conditions: primary human foreskin fibroblasts; actives raise or lower the signal
Procedure, shortened: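 IL-8 levels read by ELISA at 24 hours after dosing human skin fibroblast cultures. Parallel SRB staining assessed overt cytotoxicity, and gain or loss of signal was fitted against DMSO control.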

[8] = BSK_hDFCGF_Proliferation: Cell Proliferation Assessment in the BioMAP Diversity Plus: hDFCGF Assay (AID 2283059); conditions: primary human foreskin fibroblasts;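 further: curves fitted for both rise and fall of signal versus DMSO baseline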
Procedure, shortened: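 This proliferation readout used SRB total-protein staining of human foreskin fibroblasts […], normalized to DMSO with bidirectional curve fitting.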

[9] = read-out: Macrophage colony-stimulating factor (MCSF), CSF1 (gene 1435); assay: BSK_hDFCGF_MCSF: BioMAP Diversity Plus: hDFCGF Assay for Macrophage colony-stimulating factor (MCSF) Biomarker Activity (AID 2283060); conditions: primary human foreskin fibroblasts; actives raise or lower the signal
Procedure, shortened: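 M-CSF levels read by ELISA at 24 h post-dosing in human skin fibroblasts. Parallel cultures stained with SRB assessed cytotoxicity at the same time point; response fitted in both directions against the DMSO baseline.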

[10] = BSK_hDFCGF_SRB: Viability Assessment in the BioMAP Diversity Plus: hDFCGF Assay (AID 2283061); conditions: primary human foreskin fibroblasts;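 further: cells exposed to compound for 24 h before the read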
Procedure, shortened: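 Viability was read as total protein: after 10% TCA fixation, wells were stained with 0.1% sulforhodamine B and read at 560 nm. Primary human foreskin fibroblasts were dosed for 24 h, with bidirectional fitting versus DMSO.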

[11] = read-out: TIMP metallopeptidase inhibitor 1 (TIMP1), TIMP1 (gene 7076); assay: BSK_hDFCGF_TIMP1: BioMAP Diversity Plus: hDFCGF Assay for TIMP metallopeptidase inhibitor 1 (TIMP1) Biomarker Activity (AID 2283062); conditions: primary human foreskin fibroblasts; actives raise or lower the signal
Procedure, shortened: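 TIMP-1 measured by ELISA 24 h after chemical dosing of primary human skin fibroblasts, with gain or loss fitted relative to DMSO. Parallel SRB staining (560 nm) monitored overt cytotoxicity.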

[12] = read-out: Monokine induced gamma interferon (MIG), CXCL9 (gene 4283); assay: BSK_hDFCGF_MIG: BioMAP Diversity Plus: hDFCGF Assay for Monokine induced gamma interferon (MIG) Biomarker Activity (AID 2283063); conditions: primary human foreskin fibroblasts; actives raise or lower the signal
Procedure, shortened: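 Human primary foreskin fibroblasts in the hDFCGF system, exposed to test chemical for 24 h; MIG measured by ELISA. Bidirectional curve fitting against DMSO negative control as activity baseline.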

[13] = read-out: Matrix Metallopeptidase 1 (MMP1), MMP1 (gene 4312); assay: BSK_hDFCGF_MMP1: BioMAP Diversity Plus: hDFCGF Assay for Matrix Metallopeptidase 1 (MMP1) Biomarker Activity (AID 2283064); conditions: primary human foreskin fibroblasts; actives raise or lower the signal
Procedure, shortened: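 MMP1 levels quantified by ELISA 24 h after dosing human dermal fibroblast cultures, with parallel SRB total-protein staining for overt cytotoxicity. Data fitted in both directions against DMSO baseline.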

[14] = read-out: Vascular cell adhesion molecule 1 (VCAM1), VCAM1 (gene 7412); assay: BSK_hDFCGF_VCAM1: BioMAP Diversity Plus: hDFCGF Assay for Vascular cell adhesion molecule 1 (VCAM1) Biomarker Activity (AID 2283065); conditions: primary human foreskin fibroblasts; actives raise or lower the signal
Procedure, shortened: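 ELISA readout of VCAM-1 on human dermal fibroblast primary cultures, 24 h after chemical exposure. Gain or loss of signal fitted in both directions against DMSO baseline.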

[15] = read-out: Plasminogen activator inhibitor-1 (PAI1), SERPINE1 (gene 5054); assay: BSK_hDFCGF_PAI1: BioMAP Diversity Plus: hDFCGF Assay for Plasminogen activator inhibitor-1 (PAI1) Biomarker Activity (AID 2283066); conditions: primary human foreskin fibroblasts; actives raise or lower the signal
Procedure, shortened: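 PAI-1 levels in human dermal foreskin fibroblasts were quantified by ELISA 24 h after dosing, with gain or loss analysed against DMSO. Overt cytotoxicity was checked by sulforhodamine B total-protein staining in parallel cultures.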

[16] = read-out: Intercellular Adhesion Molecule 1 (ICAM1), ICAM1 (gene 3383); assay: BSK_KF3CT_ICAM1: BioMAP Diversity Plus: KF3CT Assay for Intercellular Adhesion Molecule 1 (ICAM1) Biomarker Activity (AID 2283067); conditions: primary human keratinocytes with fibroblasts; actives raise or lower the signal
Procedure, shortened: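 Cell-surface ICAM-1 was measured by ELISA 24 h after dosing primary human skin keratinocytes co-cultured with fibroblasts. Parallel SRB staining tracked overt cytotoxicity. Gain or loss of signal was fitted relative to DMSO.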

[17] = read-out: Interferon-gamma inducible Protein 10 (IP10), CXCL10 (gene 3627); assay: BSK_KF3CT_IP10: BioMAP Diversity Plus: KF3CT Assay for Interferon-gamma inducible Protein 10 (IP10) Biomarker Activity (AID 2283068); conditions: primary human keratinocytes with fibroblasts; actives raise or lower the signal
Procedure, shortened: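 Signal is secreted/surface IP-10 by ELISA in a human primary skin co-culture of keratinocytes and foreskin fibroblasts, taken 24 h post-dosing; DMSO served as negative control.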

[18] = BSK_KF3CT_SRB: Viability Assessment in the BioMAP Diversity Plus: KF3CT Assay (AID 2283069); conditions: primary human keratinocytes with fibroblasts;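 further: read 24 h after compound addition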
Procedure, shortened: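 Cytotoxicity was gauged by SRB staining (0.1% SRB, 10% TCA fixation, 560 nm) of parallel cultures at 24 h. The cells were primary human skin keratinocytes co-cultured with fibroblasts, and activity was fitted in both directions against DMSO.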

[19] = read-out: Interleukin-1 alpha (IL1a), IL1A (gene 3552); assay: BSK_KF3CT_IL1a: BioMAP Diversity Plus: KF3CT Assay for Interleukin-1 alpha (IL1a) Biomarker Activity (AID 2283070); conditions: primary human keratinocytes with fibroblasts; actives raise or lower the signal
Procedure, shortened: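 IL-1a was detected by ELISA 24 h after chemical treatment of a co-culture of human skin keratinocytes and foreskin fibroblasts. Gain or loss of signal was fitted against the DMSO baseline.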

[20] = read-out: TIMP metallopeptidase inhibitor 2 (TIMP2), TIMP2 (gene 7077); assay: BSK_KF3CT_TIMP2: BioMAP Diversity Plus: KF3CT Assay for TIMP metallopeptidase inhibitor 2 (TIMP2) Biomarker Activity (AID 2283071); conditions: primary human keratinocytes with fibroblasts; actives raise or lower the signal
Procedure, shortened: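 TIMP-2 measured by ELISA at 24 h in human keratinocyte/fibroblast primary co-cultures exposed to chemicals. Both increases and decreases were fitted against DMSO. Parallel cultures were stained with SRB for total protein as an overt-cytotoxicity check.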

Measured: AC50

CCCCOCCOCCOC(=O)CCCCC(=O)OCCOCCOCCCC
inactive: [1] | [2] | [3] | [4] | [5] | [6] | [7] | [8] | [9] | [10] | [11] | [12] | [13] | [14] | [15] | [16] | [17] | [18] | [20]
active: [19] 2.19 µM

Cc1ccc(S(=O)(=O)OCC(F)(F)C(F)(F)C(F)(F)C(F)(F)C(F)(F)C(F)F)cc1
inactive: [1] | [2] | [3] | [4] | [5] | [6] | [7] | [8] | [9] | [10] | [11] | [12] | [13] | [14] | [15] | [16] | [17] | [18] | [19] | [20]

FC(F)(F)C(F)(F)C(F)(F)C(F)(F)C(F)(F)C(F)(F)C(F)(F)C(F)(F)CCS
inactive: [1] | [2] | [3] | [4] | [5] | [6] | [7] | [8] | [9] | [10] | [11] | [12] | [13] | [14] | [15] | [16] | [17] | [18] | [19] | [20]
active: [1] 0.0438 µM

O=S(=O)(OCCOC(F)(F)F)C(F)(F)F
inactive: [1] | [2] | [3] | [4] | [5] | [6] | [7] | [8] | [9] | [10] | [11] | [12] | [13] | [14] | [15] | [16] | [17] | [18] | [19] | [20]

C=CC(F)(F)C(F)(F)C(F)(F)C(F)(F)C(F)(F)C(F)(F)C(F)(F)C(F)(F)C=C
active: [10] 3.33 µM
inactive: [1] | [2] | [3] | [4] | [5] | [6] | [7] | [8] | [9] | [10] | [12] | [13] | [14] | [15] | [16] | [17] | [18] | [19] | [20]

FC1CC(F)(F)C(F)(F)C1(F)F (stereo unspecified)
inactive: [1] | [2] | [3] | [4] | [5] | [6] | [7] | [8] | [9] | [10] | [12] | [13] | [14] | [15] | [16] | [17] | [18] | [19] | [20]
active: [10] 21.1 µM

CO[Si](OC)(c1ccccc1)c1ccccc1
active: [1] 30.7 µM | [3] 29.5 µM | [4] 35.7 µM | [5] 32 µM | [8] 28.1 µM | [9] 32.5 µM | [10] 36 µM | [18] 32.6 µM | [20] 30.9 µM
inactive: [2] | [6] | [7] | [11] | [12] | [13] | [14] | [15] | [16] | [17] | [19]

C=CC(F)(F)C(F)(F)C(F)(F)C(F)(F)C(F)(F)C(F)(F)C(F)(F)C(F)(F)F
active: [6] 0.27 µM
inactive: [1] | [2] | [3] | [4] | [5] | [6] | [7] | [8] | [9] | [10] | [11] | [12] | [13] | [14] | [15] | [16] | [17] | [19] | [20]
